High-throughput results as filed in PubChem.
This is a sample that favours compounds with a hit; in the whole collection about 6.9% have one here.
Giardia kill: Small Molecules that selectively kill Giardia lamblia: qHTS; Giardia lamblia trophozoite viability; 340,000 tested, 0.15% active; activity change, % at 7.66 µM, hits read low; AID 540267, 2011; in the data active = activity change below about -80%; inconclusive = between about -30% and that limit;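 also: parasites exposed to compound for two days anaerobically before the ATP read; % is scaled to controls: 0 for no effect and ±100 for the full control effect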
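Luminescent ATP signal served as the viability read-out, measured 15-30 min after adding ATP detection reagent to trophozoites that had been incubated with compounds for 48 hrs at 37 deg C anaerobically at 100 cells/well.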
Vif-A3G inh: qHTS for Inhibitors of Vif-A3G Interactions: qHTS; HeLa A3G-eYFP + Vif (tagged APOBEC3G with the HIV-1 protein that degrades it), YFP fluorescence, overnight; Potency, µM (top dose mostly 46.1 µM), for inactives: at the top dose activity, negative = active, hits mostly inhibitors; 410,000 tested, 0.076% active; also: potency is read from the fitted curve at half-maximal effect; % is scaled to controls: 0 for no effect and ±100 for the full control effect; nearly all actives have a fitted effect of over 60% in size
Target sequence (Q9HC16 whole entry, looked up): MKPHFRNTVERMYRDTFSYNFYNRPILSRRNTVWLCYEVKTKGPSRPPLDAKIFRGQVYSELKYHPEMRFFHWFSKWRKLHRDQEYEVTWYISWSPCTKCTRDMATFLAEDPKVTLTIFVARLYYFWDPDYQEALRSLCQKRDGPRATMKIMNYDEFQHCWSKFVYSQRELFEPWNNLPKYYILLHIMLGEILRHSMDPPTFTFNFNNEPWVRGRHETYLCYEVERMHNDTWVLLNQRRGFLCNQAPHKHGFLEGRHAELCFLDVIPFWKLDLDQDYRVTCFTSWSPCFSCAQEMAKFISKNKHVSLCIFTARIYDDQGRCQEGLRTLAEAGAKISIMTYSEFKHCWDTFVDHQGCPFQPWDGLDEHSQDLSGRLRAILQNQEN
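Read-out is eYFP fluorescence (Ex 488/Em 500-530) from Vif-expressing HeLa A3G-eYFP cells; more signal means A3G escaped Vif-mediated degradation. Cells plated overnight, compound pinned in, incubated overnight at 37 deg C.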
IL1B secr inh: qHTS for Inhibitors of Inflammasome Signaling: IL-1-beta AlphaLISA Primary Screen; AID 743279, 2014; 360,000 tested, 4.7% active; activity change, % at 57.5 µM; THP-1 LPS/ATP IL-1B secretion, AlphaLISA, 16 h; hits give low values; in the data active = activity change below about -50%; inconclusive = mostly about -30% to -49%; also: % is scaled to controls: 0 for no effect and ±100 for the full control effect
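THP-1 cells pretreated 1 hr with compounds (up to 57.5 uM final), then stimulated with LPS (250 ng/mL final) plus ATP (1.25 mM final); secreted IL-1B measured by AlphaLISA after 16 hr, decreased signal indicating inhibition.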
Vif-APOBEC3F blk: qHTS for Inhibitors of Vif-A3F Interactions: qHTS; Potency, µM (top dose mostly 46.1 µM), for inactives: at the highest dose activity, negative = active; 390,000 tested, 0.2% active; AID 602313, 2012; HeLa A3F-eYFP + Vif (tagged APOBEC3F with the HIV-1 protein that degrades it), YFP fluorescence increase; also: potency is read from the fitted curve at half-maximal effect; % of control where 0% means no effect; nearly all actives have a fitted effect of over 65% in size
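HeLa cells stably expressing A3F-eYFP plus Vif, plated and incubated overnight at 37 deg C, then exposed to compounds overnight at 37 deg C. Blocked degradation read as raised yellow fluorescence (Ex 488/Em 500-530).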
SW480 rereplic: A quantitative high throughput screen for small molecules that induce DNA re-replication in SW480 colon adenocarcinoma cells. SW480 DNA re-replication, Hoechst DNA content imaging, 48 h. Potency, µM (series often up to 46.1 µM), for inactives: top-dose re-replication activation, usual class: activators. 340,000 tested, 1.8% active; also: potency is read from the fitted curve at half-maximal effect; % of control where 0% means no effect; nearly all actives have a fitted effect of over 55% in size
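Hoechst fluorescence of nuclei (405 nm excitation, 500-530 nm emission) measured by plate-scanning imager after 48 hr compound exposure at 37 C; re-replication scored as increased number of nuclei with elevated intensity.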
MCF10A rereplic: A quantitative high throughput screen for small molecules that induce DNA re-replication in MCF 10a normal breast cells | Potency, µM (series often up to 46.1 µM), without a hit: at the highest dose activity, positive = re-replication, hits mostly activators | 350,000 tested, 2.9% active | MCF 10A DNA re-replication, Hoechst nuclear intensity, 48 h; also: potency is read from the fitted curve at half-maximal effect; % of control where 0% means no effect; nearly all actives have a fitted effect of over 50% in size
The depositor's hits bear a star; ? = inconclusive; / = no result given; [ ] = another dose, or the depositor's remark. Unless noted, calls follow the shape of the dose curve; as a rule, active = well fitted curve in the direction sought with a large enough effect; inconclusive = small, poorly fitted or top-dose-only effect, or another doubt; inactive = no such curve, though single readings can be large; an effect the other way counts as inactive or inconclusive.

SMILES	Giardia kill	Vif-A3G inh	IL1B secr inh	Vif-APOBEC3F blk	SW480 rereplic	MCF10A rereplic
CCn1c2ccccc2c2nc3cc(OC)c(OC)cc3nc21	7	-25%	-52*	?	18µM*	2.9µM*
COc1ccc(C)cc1Nc1nc(N)c2ccccc2n1	-18	-3%	-93*	11%	-9%	0%
COc1ccc(NC(=O)c2cc(-c3cc(F)ccc3OCC3CCCO3)n[nH]2)cc1OC (stereo not given)	/	-4%	-81*	/	/	/
CC(=O)Nc1cccc(C(=O)/C=C/c2ccc(N(C)C)cc2)c1	3	?	?	?	?	?
O=C(CCCN1C(=O)/C(=C/c2ccccc2)SC1=S)Nc1ccccc1O	3	-12%	-93*	-10%	?	?
S=C(NCc1ccc(Cl)cc1)Nc1ccc(Cl)cc1Cl	1	-1%	-1	1%	-1%	?
Cc1cc(C)cc(Nc2cc(=O)n(C3CCCCC3)c(=O)[nH]2)c1	19	-7%	22	/	-9%	?
Cc1ccc(CSc2nc3ccncc3n2Cc2nc(-c3ccc(Cl)cc3)oc2C)cc1	/	2%	/	1%	/	/
Cc1cc(NC(=O)CSc2nc3c(C)cccc3cc2C#N)no1	-5	?	-6	11µM*	?	?
CCOC(=O)C(C)Sc1nc2c(c(-c3cccs3)c1C#N)CCC2 (stereo not given)	-6	-4%	-13	0%	24%	16µM*
COc1ccccc1/C=C1\S/C(=N/NC(=O)c2cccc(Br)c2)NC1=O	-16	-4%	-13	-1%	16%	10µM*
CCc1cc2c(=O)nc3n(c2s1)Cc1ccccc1/C3=C(/O)c1cccc([N+](=O)[O-])c1	-28	0%	0	4%	1%	?
CCCNS(=O)(=O)c1cc(-c2nnc3c4ccccc4c(C)nn23)ccc1OC	/	-6%	/	1%	/	/
Cc1cc(C)c2c(CC(=O)Nc3ccccc3C(F)(F)F)coc2c1	/	0%	/	8%	/	/
CN(C)C(=O)CCSC(SCCC(=O)O)c1cccc(/C=C/c2ccc3ccc(Cl)cc3n2)c1 (stereo not given)	/	/	/	/	-9%	?
CCCN1CCN(c2ncnc3c2nnn3Cc2ccccc2)CC1	26	-23%	23	?	21µM*	?
COc1ccc2c(c1)C1C=CCC1C(c1cc3c(cc1Br)OCO3)N2 (stereo not given)	1	?	7	-7%	9.2µM*	3.7µM*
CCOc1ccc(CCNC(=O)CSc2nnnn2-c2ccccc2)cc1OCC	/	0%	/	2%	/	/
C/C(=N\NC(N)=S)c1ccc(Cl)s1	2	0%	-79*	-15%	?	?
Cc1ccc(S(=O)(=O)Oc2ccc3ccc(O)cc3c2)cc1	7	-12%	50	-3%	-17%	1µM*
O=c1oc2cc(Br)ccc2n1CSC1=NCCS1	?	-11%	-65*	-3%	?	?
Cc1cc2ccccc2cn1	/	3%	/	/	/	/
O=C(Cn1c(=O)n(Cc2nc(-c3ccccc3)no2)c(=O)c2cc3c(cc21)OCO3)Nc1cccc(C(F)(F)F)c1	/	-4%	/	-3%	/	/
Cc1ccnc(-n2c(C)cc(/C=N/NC(=O)COc3cccc4cccnc34)c2C)c1	2	-4%	-54*	0%	-5%	-6%
NNc1nc2c(-c3cccc(C(F)(F)F)c3)nnn2c2ccccc12	-21	?	-12	?	3.7µM*	2.9µM*
